Records with an inconclusive call do not appear. Unmarked numbers belong to inactive results. Calls follow the shape of the dose curve; as a rule, active = well fitted inhibition curve with a large enough effect; inconclusive = small, poorly fitted or top-dose-only effect; inactive = flat fitted curve, though single readings scatter.
experiment: qHTS to identify inhibitors of the type 1 interferon - major histocompatibility complex class I in skeletal muscle: primary screen against the NCATS LOPAC collection (AID 1347405); conditions: iHSKM muscle cells, IFN-b-induced MHC-I HiBiT luminescence, 24 h; series mostly up to 45.9 µM; activity change, negative = inhibition: at the top concentration;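 also: lytic HiBiT luminescence reporting HLA-B protein level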
Procedure, shortened: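 Immortalized human C25cl48 myoblasts with HiBiT knocked into endogenous HLA-B*08:01 were stimulated with 4.0 ng/ml IFN-beta and given compounds in a 7-point, 1:4.3 titration from 46 uM final; after 24 hrs, lytic HiBiT luminescence was read.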
% is scaled to controls: 0 for no effect and ±100 for the full control effect.

Row | Compound | activity change, negative = inhibition
1 | Oc1ccc(O)cc1 | -4.76%
2 | O=C1CCC(c2ccc(-n3ccnc3)cc2)=NN1 | -12.8%
3 | COC(=O)[C@H]1[C@H]2C[C@H]3c4[nH]c5ccccc5c4CCN3C[C@H]2CC[C@@H]1O | 0.874%
4 | CN1C2CCC1CC(OC(=O)c1c[nH]c3ccccc13)C2 (centres undefined) | -13.1%
5 | CC(C)COC(=O)OCN1C(=O)CN(CCN2CC(=O)N(COC(=O)OCC(C)C)C(=O)C2)CC1=O | 5.62%
6 | CNCCC(Oc1ccccc1C)c1ccccc1 (centres undefined) | -16.6%
7 | CC1(C)CCC(NC(=O)[C@@H](N)CCC(=O)O)CC1 | 0.949%
8 | CC(=O)O[C@H]1C[C@@H]2CC[C@@H]3[C@H](CC[C@@]4(C)[C@H]3C[C@H]([N+]3(C)CCCCC3)[C@@H]4OC(C)=O)[C@@]2(C)C[C@@H]1[N+]1(C)CCCCC1 | -2.41%
9 | CC(CCc1ccccc1)NCC(O)c1ccc(O)c(C(N)=O)c1 (centres undefined) | 9.06%
10 | C1CCc2nnnn2CC1 | -6.9%
11 | CCC(NC(C)C)C(O)c1ccc(O)c(O)c1 (centres undefined) | -4.36%
12 | C[N+]1(CCCCC[N+]2(C)CCCC2)CCCC1 | -2.35%
13 | Nc1cc(Cl)c(NC2=NCCN2)c(Cl)c1 | 6.66%
14 | CCCC1O[C@@H]2C[C@H]3[C@@H]4CCC5=CC(=O)C=C[C@]5(C)[C@H]4[C@@H](O)C[C@]3(C)[C@]2(C(=O)CO)O1 (some centres undefined) | -21.9%
15 | CCCn1c(=O)[nH]c(=O)c2[nH]cnc21 | -11%
16 | CC[C@H](C)C(=O)O[C@H]1CCC=C2C=C[C@H](C)[C@H](CC[C@@H]3C[C@@H](O)CC(=O)O3)[C@H]21 | -23.6%
17 | O=C(O)c1cc2cc(Cc3cccnc3)ccc2o1 | 3.68%
18 | N[C@H](CO)C(=O)O | -2.65%
19 | N[C@@H](Cc1cnc[nH]1)C(=O)O | -3.48%

Source: PubChem BioAssay (NCATS)
